Measurements: PubChem BioAssay (NCI)
This is part of a sample that, as a whole, favours compounds with a hit. Of some 79,000 tested, about 15% had one in any assay. The source made the active and inactive calls. Rule as the data show it: active = growth inhibition above about 70%; inactive = the rest.

Columns and labels:
[1] = NCI Yeast Anticancer Drug Screen. Data for the mec2-1 strain (AID 157); conditions: S. cerevisiae mec2-1 strain, active compounds read high
Summary of the method: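 Strain: mec2-1 (DNA repair/cell cycle alteration). Compound exposure, then growth measured; inhibition expressed relative to vehicle.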

[2] = NCI Yeast Anticancer Drug Screen. Data for the rad14 strain (AID 159);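 also: 0% = growth of vehicle-treated control cultures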; conditions: S. cerevisiae rad14 strain growth inhibition, active compounds read high
Summary of the method: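 Here, inhibition of yeast growth was measured after compound exposure, using a strain with a genetic defect in DNA damage repair and vehicle-treated cultures as the reference.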

[3] = NCI Yeast Anticancer Drug Screen. Data for the sgs1 mgt1 strain (AID 161);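 also: 0% = growth of cultures given vehicle only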; conditions: S. cerevisiae sgs1 mgt1 strain, active compounds read high
Summary of the method: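 Read-out: growth inhibition vs vehicle controls. Cells: mutant yeast strain deficient in DNA damage repair.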

[4] = NCI Yeast Anticancer Drug Screen. Data for the cln2 rad14 strain (AID 165);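 also: 0% = growth equal to vehicle treated cultures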; conditions: S. cerevisiae cln2 rad14 strain, active compounds read high
Summary of the method: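 Compounds are applied to the cln2 rad14 yeast strain, and growth is then compared with that of vehicle-treated cultures to give inhibition.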

[5] = NCI Yeast Anticancer Drug Screen. Data for the bub3 strain (AID 167); conditions: S. cerevisiae bub3 mutant strain, active compounds read high
Summary of the method: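 Whole-cell yeast assay. The mutant strain was incubated with compounds, and growth inhibition was determined by comparison with vehicle-treated cells.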

[6] = NCI Yeast Anticancer Drug Screen. Data for the wt2 strain (AID 169);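 also: 0% = growth of vehicle-treated yeast cultures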; conditions: S. cerevisiae wt2 strain growth inhibition, active compounds read high
Summary of the method: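 This strain belongs to a panel of yeast strains with defined genetic alterations in DNA damage repair or cell cycle control. Compounds are applied, and growth inhibition is measured against vehicle-treated cultures.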

[7] = NCI Yeast Anticancer Drug Screen. Data for the mlh1 strain (AID 171);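 also: 0% = growth of vehicle-treated control cultures of the same strain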; conditions: S. cerevisiae mlh1 strain growth inhibition, active compounds read high
Summary of the method: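 Growth of the mutant yeast strain after compound exposure, expressed as inhibition relative to vehicle-only controls.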

[8] = NCI Yeast Anticancer Drug Screen. Data for the sgs1 strain (AID 173);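 also: 0% = growth of vehicle-only control cultures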; conditions: S. cerevisiae sgs1 mutant, active compounds read high
Summary of the method: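 Growth of a yeast strain bearing a defined genetic alteration is measured after compound treatment. Inhibition is expressed relative to vehicle-only controls.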

[9] = NCI Yeast Anticancer Drug Screen. Data for the mlh1 rad18 strain (AID 175); conditions: S. cerevisiae mlh1 rad18 strain growth inhibition, active compounds read high
Summary of the method: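 Read-out is yeast growth inhibition, calculated against vehicle-only controls. The compound was applied to a strain engineered with DNA damage repair alterations.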

[10] = NCI Yeast Anticancer Drug Screen. Data for the rad18 strain (AID 177); conditions: S. cerevisiae rad18 mutant growth inhibition, active compounds read high
Summary of the method: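 Growth of the mutant yeast strain after compound exposure, normalised to vehicle-only cultures.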

[11] = NCI Yeast Anticancer Drug Screen. Data for the rad52 strain (AID 147);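 also: 0% = growth of vehicle-treated control cultures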; conditions: S. cerevisiae rad52 mutant growth inhibition, active compounds read high
Summary of the method: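 Compounds are applied to a genetically defined yeast strain lacking normal DNA damage repair, and inhibition of growth is expressed relative to cultures given vehicle only.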

[12] = NCI Yeast Anticancer Drug Screen. Data for the wt1 strain (AID 149);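 also: 0% = growth of vehicle-treated wt1 cultures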; conditions: S. cerevisiae wt1 strain (SPY 50644) growth inhibition, active compounds read high
Summary of the method: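 Measured: growth of wt1 yeast under compound versus vehicle treatment, reported as inhibition.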

[13] = NCI Yeast Anticancer Drug Screen. Data for the rad50EPP+ strain (AID 151);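 also: 0% = growth of vehicle-treated control cultures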; conditions: S. cerevisiae rad50 mutant strain, active compounds read high
Summary of the method: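 Compounds were applied to the rad50EPP+ yeast strain, which bears a defined DNA repair alteration, and growth inhibition was determined relative to vehicle-treated cultures.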

[14] = NCI Yeast Anticancer Drug Screen. Data for the mgt1 strain (AID 153); conditions: S. cerevisiae mgt1 mutant growth inhibition, active compounds read high
Summary of the method: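 Strain: mgt1 yeast, one of a set carrying defined DNA damage repair or cell cycle control alterations. Compound-treated growth compared with vehicle.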

[15] = NCI Yeast Anticancer Drug Screen. Data for the rad50 strain (AID 155);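 also: 0% = growth of vehicle-only cultures of the same strain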; conditions: S. cerevisiae rad50 strain growth inhibition, active compounds read high
Summary of the method: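 Growth of the mutant yeast was measured after compound exposure and referenced to vehicle-treated cultures.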

[16] = at 5.0 µM (retest, dose inferred, filed as 0.5)
[17] = at 50.0 µM (retest, dose inferred, filed as 5.0)

Measured: growth inhibition

C[C@H](CCC(=O)NN)[C@H]1CC[C@H]2[C@@H]3CC[C@@H]4C[C@H](O)CC[C@]4(C)[C@H]3CC[C@]12C
inactive: [1]; [16] 0% | [1]; at 11.0 µM 3% | [1]; at 33.0 µM 5% | [1]; [17] 7% | [1]; at 50.0 µM 40.2% | [1]; at 100.0 µM 17% | [2]; at 1.2 µM 0% | [2]; at 3.7 µM -3% | [2]; at 11.0 µM 0% | [2]; at 33.0 µM -5% | [2]; at 100.0 µM 12% | [3]; [16] 3% | [3]; [17] 51% | [3]; at 50.0 µM 35.3% | [4]; [16] -4% | [4]; [17] 54% | [4]; at 50.0 µM 54.4% | [5]; at 1.2 µM -3% | [5]; at 3.7 µM 1% | [5]; [16] -18% | [5]; at 11.0 µM 8% | [5]; at 33.0 µM 1% | [5]; at 100.0 µM -3% | [6]; at 1.2 µM -2% | [6]; at 3.7 µM -2% | [6]; at 11.0 µM -2% | [6]; at 33.0 µM -1% | [6]; at 100.0 µM 2% | [7]; at 1.2 µM 3% | [7]; at 3.7 µM 2% | [7]; at 11.0 µM 2% | [7]; at 33.0 µM -14% | [7]; at 100.0 µM 4% | [8]; at 1.2 µM 2% | [8]; at 3.7 µM 3% | [8]; at 11.0 µM 4% | [8]; at 33.0 µM 4% | [8]; at 100.0 µM 6% | [9]; [16] 21% | [9]; [17] 44% | [10]; at 1.2 µM -5% | [10]; at 3.7 µM -4% | [10]; at 11.0 µM 5% | [10]; at 33.0 µM 0% | [10]; at 100.0 µM 3%
active: [5]; [17] 73% | [5]; at 50.0 µM 89.2% | [9]; at 50.0 µM 92.2%

O=C(/C=C/c1cccc(Br)c1)c1cccs1
inactive: [11]; at 1.2 µM -32% | [11]; at 3.7 µM -12% | [12]; at 1.2 µM -15% | [12]; at 3.7 µM -5% | [12]; at 11.0 µM 61% | [13]; at 1.2 µM -9% | [13]; at 3.7 µM -5% | [13]; at 11.0 µM 29% | [14]; at 1.2 µM -1% | [14]; at 3.7 µM 13% | [15]; at 1.2 µM 6% | [15]; at 3.7 µM 10% | [15]; [16] 8% | [1]; at 1.2 µM -16% | [1]; at 3.7 µM 4% | [1]; [16] -9% | [2]; at 1.2 µM -2% | [2]; at 3.7 µM 5% | [3]; [16] 16% | [4]; [16] 11% | [4]; at 50.0 µM 46.5% | [5]; at 1.2 µM 30% | [5]; at 3.7 µM 45% | [5]; [16] 36% | [6]; at 1.2 µM -24% | [6]; at 3.7 µM -16% | [6]; at 11.0 µM 67% | [7]; at 1.2 µM 9% | [7]; at 3.7 µM 25% | [8]; at 1.2 µM -17% | [8]; at 3.7 µM 0% | [9]; [16] 21% | [10]; at 1.2 µM 4% | [10]; at 3.7 µM 26%
active: [11]; at 11.0 µM 74% | [11]; at 33.0 µM 97% | [11]; at 100.0 µM 94% | [12]; at 33.0 µM 98% | [12]; at 100.0 µM 95% | [13]; at 33.0 µM 82% | [13]; at 100.0 µM 85% | [14]; at 11.0 µM 85% | [14]; at 33.0 µM 97% | [14]; at 100.0 µM 92% | [15]; at 11.0 µM 83% | [15]; at 33.0 µM 97% | [15]; [17] 96% | [15]; at 50.0 µM 88.2% | [15]; at 100.0 µM 91% | [1]; at 11.0 µM 75% | [1]; at 33.0 µM 99% | [1]; [17] 98% | [1]; at 50.0 µM 91.5% | [1]; at 100.0 µM 96% | [2]; at 11.0 µM 81% | [2]; at 33.0 µM 96% | [2]; at 100.0 µM 92% | [3]; [17] 96% | [3]; at 50.0 µM 91.8% | [4]; [17] 97% | [5]; at 11.0 µM 94% | [5]; at 33.0 µM 98% | [5]; [17] 98% | [5]; at 50.0 µM 90.8% | [5]; at 100.0 µM 96% | [6]; at 33.0 µM 98% | [6]; at 100.0 µM 95% | [7]; at 11.0 µM 89% | [7]; at 33.0 µM 97% | [7]; at 100.0 µM 95% | [8]; at 11.0 µM 78% | [8]; at 33.0 µM 98% | [8]; at 100.0 µM 94% | [9]; [17] 95% | [9]; at 50.0 µM 87.9% | [10]; at 11.0 µM 91% | [10]; at 33.0 µM 97% | [10]; at 100.0 µM 93%
